# In the library only some 6.5% were active in any assay of this set; here they are far more common.
# TGFb SMAD3 inh = qHTS for Inhibitors of TGF-b | HepG2 CAGA-GFP TGF-b/SMAD3 reporter, GFP fluorescence, 18 h; TGF-beta stimulated, 500 pg/mL final | 410,000 tested, 1.2% active | Potency, µM (titrated, usually from 46.1 µM), for inactives: top-dose activity, negative = inhibition, usual class: inhibitors | AID 588855, 2011; note: potency is the fitted concentration of half-maximal effect; % is set by controls: 0 for no effect and ±100 for the full control effect; nearly all actives have a fitted effect of over 65% in size
#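 First, reporter cells (HEPG2 CAGA-GFP) rested 2 h at 37 degrees C. Next, compounds were pinned in and TGF-beta added to 500 pg/mL final. After 18 h, GFP was imaged per cell and summed per well.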
# HT1080 IDH1KD tx = qHTS for induction of synthetic lethality in tumor cells producing 2HG: qHTS for the HT-1080-IDH1KD cell line | HT-1080 IDH1 knockdown viability, ATP luminescence, 48 h | Potency, µM (titrated, usually from 46.1 µM), for inactives: at the highest dose activity, negative = toxicity, actives largely listed as cytotoxic | 360,000 tested, 2% active | AID 686971, 2013;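 note: potency is the fitted concentration of half-maximal effect; 0% = DMSO wells and -100% = cell-free medium wells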
#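 Cytotoxicity counter-line: IDH1KD HT-1080, 48 h, CellTiter-Glo. Curves classed by r2, magnitude and activity.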
# IL1B secr inh = qHTS for Inhibitors of Inflammasome Signaling: IL-1-beta AlphaLISA Primary Screen; 360,000 tested, 4.7% active; AID 743279, 2014; activity change, % at 57.5 µM; THP-1 LPS/ATP IL-1B secretion, AlphaLISA, 16 h; active compounds read low; in the data active = activity change below about -50%; inconclusive = mostly about -30% to -49%; note: % is set by controls: 0 for no effect and ±100 for the full control effect
#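 Secreted IL-1B measured by AlphaLISA bead assay after 16 h compound exposure of THP-1 cells; compounds (final up to 57.5 uM) added 1 h before LPS (250 ng/mL) and ATP (1.25 mM) stimulation; lower signal means less secretion.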
# HT1080NT lethal = qHTS for induction of synthetic lethality in tumor cells producing 2HG: qHTS for the HT-1080-NT fibrosarcoma cell line. HT-1080-NT fibrosarcoma viability, CellTiter-Glo ATP luminescence, 48 h. Potency, µM (series often up to 46.1 µM), for inactives: at the highest dose activity, negative = less viability, actives largely listed as cytotoxic. 360,000 tested, 1.6% active;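 note: NT is the 2HG producing partner of a matched IDH1 knockdown line; potency is the fitted concentration of half-maximal effect; 0% = DMSO-treated cells and -100% = media-only wells without cells; nearly all actives have a fitted effect of over 55% in size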
#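 A 48-hour cytotoxicity screen used HT-1080-NT cells plated 2 hours before compound delivery. ATP-based CellTiter-Glo luminescence measured viability, normalized to DMSO and no-cell controls.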
# Giardia kill = Small Molecules that selectively kill Giardia lamblia: qHTS. Giardia lamblia trophozoite viability. AID 540267, 2011. 340,000 tested, 0.15% active. activity change, % at 7.66 µM, hits read low; in the data active = activity change below about -80%; inconclusive = between about -30% and that limit;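 note: parasites exposed to compound for two days anaerobically before the ATP read; % is set by controls: 0 for no effect and ±100 for the full control effect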
#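 Compounds were tested on trophozoites seeded at 100 cells/well and held 48 hrs at 37 deg C anaerobically. An ATP-based luminescent kit measured the remaining live cells.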
# HepG2 viability = qHTS for Inhibitors of TGF-b: Cytotox Counterscreen | Potency, µM (top dose mostly 46.1 µM), without a hit: top-dose activity change, negative = cytotoxicity, usual class: cytotoxic | 410,000 tested, 0.76% active | HepG2 CAGA-GFP viability, ATP luminescence, 18 h; note: potency is the fitted concentration of half-maximal effect
#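 CellTiter-Glo luminescence gave cytotoxicity after 18 hours at 37 degrees C. The cells were HepG2 CAGA-GFP in 1% FBS DMEM, stimulated with 500 pg/mL TGF-beta after compound addition. %Activity was normalised to no-cell wells (complete cell-killing) and DMSO (no toxicity), and curves were fitted and classified.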
# * marks the source's active call; other numbers are inactive results; ? = inconclusive; · = no result shown; [ ] = remark or other dose. Unless noted, calls come from the whole dose curve; as a rule, active = well fitted curve in the direction sought with a large enough effect; inconclusive = small, poorly fitted or top-dose-only effect, or another doubt; inactive = no such curve, though single readings can be large; an effect the other way counts as inactive or inconclusive.
SMILES,TGFb SMAD3 inh,HT1080 IDH1KD tx,IL1B secr inh,HT1080NT lethal,Giardia kill,HepG2 viability
COc1ccc([N+](=O)[O-])cc1NC(=O)Nc1ccc(OC)c(OC)c1,0%,-16%,-85*,-1%,14,-6%
CC1(C)N=C(SCC(=O)Nc2ccc(Cl)cc2Cl)C(c2ccccc2)=N1,-13%,-2%,-87*,0%,-1,-13%
CCCN(C(=O)Cn1nc(Cc2cccnc2)c2ccccc2c1=O)c1ccc(C(C)C)cc1,20µM*,·,·,·,·,13µM*
CC(=O)Nc1sc2c(c1-c1nc3ccccc3s1)CCN(C(C)C)C2,?,12µM*,-105*,12µM*,16,-29%
Cc1ccc(CNC(=O)C2CC(c3ccccc3[N+](=O)[O-])=NO2)cc1 (stereo unspecified),-10%,-4%,6,5%,-2,-8%
O=C(NCCc1ccccc1)C1CCC(=O)N(CCCN2CCCC2=O)C1 (stereo unspecified),-5%,4%,3,-1%,-4,10%
CCN(Cc1nc2ccccc2c(=O)[nH]1)C(=O)c1ccc(C)c(NC(=O)c2ccco2)c1,-19%,-11%,-5,-6%,-29,-31%
CNC(=O)CSc1nc2nn(-c3ccccc3)c(=O)c-2c2n1CCCCC2,-14%,4%,42,-2%[9.24 µM],-1,-25%
CCCc1nnc(NC(=O)CSc2nc3ccccc3[nH]2)s1,-19%,0%,-109*,-2%,7,7%
Cc1noc(C)c1C(=O)N1CCN(c2cccc(Cl)c2)CC1,0%,4%,-7,-2%,-3,3%
COc1ccccc1-c1ccc(SCc2ccccc2F)nn1,-21%,-20%,-60*,-7%,15,-8%
CC(=O)c1c(NCCc2ccccc2)nc(=S)n(-c2ccccc2)c1C,?,-12%,-101*,-15%,0,-103%
COc1ccc(-n2c(C)cc(C(=O)CN3C(=O)c4ccccc4C3=O)c2C)cc1,28%,-2%,-12,-21%,7,21%
Cn1cc(/C=C(\C#N)C(=O)Nc2ccccc2O)c2ccccc21,-21%,-27%,-62*,-19%,9,-25%
COc1cc(CNC(C)C23CC4CC(CC(C4)C2)C3)cc(OC)c1OC (stereo unspecified),11%,-9%,-20,-17%,-4,-79%
COc1cc(-c2noc(C)c2C#Cc2ccccn2)cc(OC)c1OC,?,2.1µM*,60,1.6µM*,-2,3%
O=C(O)/C=C/c1ccc([N+](=O)[O-])o1,7%,-1%,-20,1%,-4,15%
COc1ccc(Nc2cc(C(=O)NCCCN3CCOCC3)c3ccccc3n2)c(OC)c1,0%,-6%,-2,-11%,9,-2%
CCCc1nc(SCC(=O)c2ccc(OC)cc2)c2ccccc2n1,-17%,0%,-90*,-13%,-21,-25%
COc1ccc(CCNC(=O)Cn2nc(C)c3c(C)n(-c4ccccc4)nc3c2=O)c(OC)c1,-26%,-7%,-22,-6%,25,-7%
O=C(CSc1nc(Nc2ccccc2)nc(N2CCOCC2)n1)N1CCc2ccccc21,21%,-5%,2,-6%,3,-50%

# Screening results deposited in PubChem BioAssay by National Center for Advancing Translational Sciences (NCATS).
